Values joined by “and” are separate entries in the source; they are usually repeats but may differ in a detail not shown here. Equal entries are not always repeated. Among all 5,500 compounds or so, about 2,000 (36%) were called active. Inconclusive results (about 18%) are left out. Rule as the data show it: active = normalized growth mostly below about 0.91 (no sharp cut-off); inconclusive = no clear call, values can overlap the other calls; inactive = mostly above about 0.92. Some of the results follow.
Test: chemical genetic growth profiling, strain panel (AID 1159580);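 also: tested at 20 µM; growth read once vehicle control cultures reached saturation at 30 °C; 1 = growth at the plate median or of vehicle wells; lower values mean less growth of the strain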
Conditions: S. cerevisiae deletion strains, growth OD

In the case of `CCC(Cc1c(I)cc(I)c(N)c1I)C(=O)O` (stereo not given), the normalized growth (locus YAL013W, strain DEP1, stronger effect = lower value) was 0.979 (inactive), the normalized growth (locus YAL021C, strain ccr4, stronger effect = lower value) was 0.934 (inactive) and the normalized growth (locus YAL026C, strain drs2, stronger effect = lower value) was 0.889 (active). The normalized growth (locus YAL030W, strain snc1, stronger effect = lower value) was 0.945 (inactive), the normalized growth (locus YBL061C, strain skt5, stronger effect = lower value) was 0.955 (inactive) and the normalized growth (locus YBR009C, strain hhf1, stronger effect = lower value) was 0.861 (active). The normalized growth (locus YBR021W, strain FUR4, stronger effect = lower value) was 1.03 (inactive), the normalized growth (locus YBR023C, strain chs3, stronger effect = lower value) was 0.935 (inactive) and the normalized growth (locus YBR171W, strain sec66, stronger effect = lower value) was 0.921 (inactive). The normalized growth (locus YBR229C, strain ROT2, stronger effect = lower value) was 0.989 (inactive), the normalized growth (locus YBR231C, strain swc5, stronger effect = lower value) was 0.977 (inactive) and the normalized growth (locus YBR279W, strain paf1, stronger effect = lower value) was 0.945 (inactive). For the same molecule, the normalized growth (locus YCL011C, strain gbp2, stronger effect = lower value) was 0.905 (active), the normalized growth (locus YCL016C, strain dcc1, stronger effect = lower value) was 0.934 (inactive) and the normalized growth (locus YCL029C, strain bik1, stronger effect = lower value) was 0.997 (inactive). For the same molecule, the normalized growth (locus YCL069W, strain vba3, stronger effect = lower value) was 0.907 (active), the normalized growth (locus YCR088W, strain abp1, stronger effect = lower value) was 0.935 (inactive) and the normalized growth (locus YDL005C, strain med2, stronger effect = lower value) was 0.95 (inactive). For the same molecule, the normalized growth (locus YDL035C, strain GPR1, stronger effect = lower value) was 1 (inactive), the normalized growth (locus YDL040C, strain nat1, stronger effect = lower value) was 0.96 (inactive) and the normalized growth (locus YDL074C, strain BRE1, stronger effect = lower value) was 1.01 (inactive). The normalized growth (locus YDL101C, strain DUN1, stronger effect = lower value) was 1.01 (inactive), the normalized growth (locus YDL134C, strain PPH21, stronger effect = lower value) was 1.01 (inactive) and the normalized growth (locus YDL192W, strain arf1, stronger effect = lower value) was 0.997 (inactive). The normalized growth (locus YDR001C, strain nth1, stronger effect = lower value) was 0.927 (inactive), the normalized growth (locus YDR069C, strain doa4, stronger effect = lower value) was 0.951 (inactive) and the normalized growth (locus YDR101C, strain arx1, stronger effect = lower value) was 1 (inactive). The normalized growth (locus YDR137W, strain rgp1, stronger effect = lower value) was 0.71 (active), the normalized growth (locus YDR150W, strain NUM1, stronger effect = lower value) was 1.01 (inactive) and the normalized growth (locus YDR159W, strain sac3, stronger effect = lower value) was 0.895 (inactive). The normalized growth (locus YDR162C, strain NBP2, stronger effect = lower value) was 0.982 (inactive), the normalized growth (locus YDR195W, strain ref2) was 0.992 (inactive) and the normalized growth (locus YDR297W, strain sur2, stronger effect = lower value) was 0.954 (inactive). For the same molecule, the normalized growth (locus YDR318W, strain mcm21, stronger effect = lower value) was 1 (inactive), the normalized growth (locus YDR334W, strain swr1, stronger effect = lower value) was 0.942 (inactive) and the normalized growth (locus YDR335W, strain msn5, stronger effect = lower value) was 0.947 (inactive). For the same molecule, the normalized growth (locus YDR388W, stronger effect = lower value) was 0.996 (inactive), the normalized growth (locus YDR392W, strain spt3, stronger effect = lower value) was 0.711 (active) and the normalized growth (locus YDR502C, strain sam2, stronger effect = lower value) was 0.991 (inactive). The normalized growth (locus YEL003W, strain gim4, stronger effect = lower value) was 0.934 (inactive), the normalized growth (locus YEL037C, strain rad23, stronger effect = lower value) was 0.947 (inactive) and the normalized growth (locus YEL061C, strain CIN8 (second series), stronger effect = lower value) was 0.942 (inactive). The normalized growth (locus YEL061C, strain CIN8, stronger effect = lower value) was 0.994 (inactive), the normalized growth (locus YER015W, strain faa2, stronger effect = lower value) was 0.977 (inactive) and the normalized growth (locus YER016W, strain bim1, stronger effect = lower value) was 0.927 (inactive). The normalized growth (locus YER110C, stronger effect = lower value) was 1 (inactive), the normalized growth (locus YER111C, strain swi4, stronger effect = lower value) was 0.925 (inactive) and the normalized growth (locus YER155C, strain BEM2 (second series), stronger effect = lower value) was 0.94 (inactive). For the same molecule, the normalized growth (locus YER155C, strain BEM2, stronger effect = lower value) was 1 (inactive), the normalized growth (locus YER167W, strain BCK2, stronger effect = lower value) was 0.998 (inactive) and the normalized growth (locus YFR010W, strain ubp6, stronger effect = lower value) was 0.985 (inactive). The normalized growth (locus YGL078C, strain dbp3, stronger effect = lower value) was 0.997 (inactive), the normalized growth (locus YGL086W, strain mad1, stronger effect = lower value) was 0.986 (inactive) and the normalized growth (locus YGL167C, strain pmr1, stronger effect = lower value) was 0.928 (inactive). For the same molecule, the normalized growth (locus YGL173C, strain kem1, stronger effect = lower value) was 0.936 (inactive), the normalized growth (locus YGL227W, strain vid30, stronger effect = lower value) was 0.949 (inactive) and the normalized growth (locus YGL240W, strain doc1, stronger effect = lower value) was 0.99 (inactive). The normalized growth (locus YGL248W, strain PDE1, stronger effect = lower value) was 1 (inactive), the normalized growth (locus YGL253W, strain hxk2, stronger effect = lower value) was 0.921 (inactive) and the normalized growth (locus YGR078C, strain PAC10, stronger effect = lower value) was 1.01 (inactive). The normalized growth (locus YGR135W, strain pre9, stronger effect = lower value) was 1 (inactive), the normalized growth (locus YGR229C, strain SMI1, stronger effect = lower value) was 1.02 (inactive) and the normalized growth (locus YGR252W, strain gcn5, stronger effect = lower value) was 1.04 (inactive). For the same molecule, the normalized growth (locus YHR013C, strain ard1, stronger effect = lower value) was 0.852 (inactive), the normalized growth (locus YHR027C, strain rpn1, stronger effect = lower value) was 0.927 (inactive) and the normalized growth (locus YHR030C, strain SLT2, stronger effect = lower value) was 1 (inactive) and 0.148 (active). For the same molecule, the normalized growth (locus YHR079C, strain IRE1 (second series), stronger effect = lower value) was 1 (inactive), the normalized growth (locus YHR079C, strain IRE1, stronger effect = lower value) was 0.135 (active) and the normalized growth (locus YHR094C, strain hxt1, stronger effect = lower value) was 1 (inactive). For the same molecule, the normalized growth (locus YHR129C, strain ARP1, stronger effect = lower value) was 0.957 (inactive), the normalized growth (locus YHR142W, strain chs7, stronger effect = lower value) was 0.912 (inactive) and the normalized growth (locus YHR200W, strain rpn10, stronger effect = lower value) was 1 (inactive). For the same molecule, the normalized growth (locus YIL066C, strain RNR3, stronger effect = lower value) was 1 (inactive), the normalized growth (locus YIL073C, strain SPO22, stronger effect = lower value) was 1.04 (inactive) and the normalized growth (locus YIL125W, strain kgd1, stronger effect = lower value) was 0.992 (inactive). The normalized growth (locus YIR030C, strain dcg1, stronger effect = lower value) was 0.996 (inactive), the normalized growth (locus YJL092W, strain hpr5, stronger effect = lower value) was 0.942 (inactive) and the normalized growth (locus YJL095W, strain BCK1 (second series), stronger effect = lower value) was 0.959 (inactive). For the same molecule, the normalized growth (locus YJL095W, strain BCK1, stronger effect = lower value) was 0.993 (inactive) and 0.112 (active), the normalized growth (locus YJL115W, strain asf1, stronger effect = lower value) was 0.954 (inactive) and the normalized growth (locus YJL129C, strain trk1, stronger effect = lower value) was 0.931 (inactive). The normalized growth (locus YJL134W, strain LCB3, stronger effect = lower value) was 1 (inactive), the normalized growth (locus YJL154C, strain vps35, stronger effect = lower value) was 0.935 (inactive) and the normalized growth (locus YJL164C, strain tpk1, stronger effect = lower value) was 0.903 (active). For the same molecule, the normalized growth (locus YJL166W, strain qcr8, stronger effect = lower value) was 0.949 (inactive), the normalized growth (locus YJL168C, strain set2, stronger effect = lower value) was 0.999 (inactive) and the normalized growth (locus YJL187C, strain SWE1 (second series), stronger effect = lower value) was 1.01 (inactive). The normalized growth (locus YJR043C, strain POL32, stronger effect = lower value) was 1.03 (inactive), the normalized growth (locus YJR066W, strain TOR1, stronger effect = lower value) was 0.0664 (active) and the normalized growth (locus YJR075W, strain HOC1, stronger effect = lower value) was 1.02 (inactive).

Reference: PubChem BioAssay AID1159580 (chemical genetic matrix, 2015)
